# Reference: PubChem BioAssay (EPA / NIEHS)
# Results filed as inconclusive are left out. Activity calls are given as the source filed them. How the source made its calls, unless noted: active means hit-call score of the fitted dose curve at least 0.9, where 1 is the maximum; inactive means score below 0.9.
# Tests used:
# [1] = TAMU_PeakParms_SingleDonor1434_QT: Texas A&M University (TAMU) 1.5-hr Human Induced Pluripotent Stem Cell (iPSC)-derived Cardiomyocytes Calcium (Ca+2) Flux Assay for Cardiotoxicity: QT (decay-rise ratio) (AID 2284235; active means hit-call score of the fitted dose curve at least 0.9, where 1 is the maximum)
# Outline: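 Decay/rise ratio of calcium-flux fluorescence scored after 90 min exposure (37C) of donor 1434 iPSC cardiomyocytes to 0.2–100 uM (0.5% DMSO). Beat-cessation and severe-notch points removed; POD is EC05, a 5% rise over DMSO.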
# [2] = CCTE_Mundy_HCI_Cortical_NOG_NeuronCount: CCTE's Neurite Outgrowth Assay in rat cortical cells for Neuron Count, Mundy Lab (AID 2284236; active means hit-call score of the fitted dose curve at least 0.9, where 1 is the maximum;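 further: neurons counted by imaging betaIII-tubulin and Hoechst stained cortical cells; cells exposed to compound for about 48 hours before fixation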)
# Outline: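 Read-out: neuron number by high-content imaging of betaIII-tubulin (Alexa Fluor-488) and Hoechst-labelled rat primary cortical cells.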
# [3] = CCTE_Mundy_HCI_Cortical_NOG_BPCount: CCTE's Neurite Outgrowth Assay in rat cortical cells for Branch Point Count, Mundy Lab (AID 2284237);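 on AC50: branch points counted about two days after chemical exposure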
# Method: CCTE_Mundy_HCI_Cortical_NOG is a multiplexed, cell-based-readout assay that uses rat primary cortical cells with measurements taken at 50.33 hours after chemical dosing in a microplate: 96-well plate.CCTE_Mundy_HCI_Cortical_NOG_BPCount is one of four components of the CCTE_Mundy_HCI_Cortical_NOG assay. It measures neurite outgrowth related to the number of branch points using High Content Imaging of fluorescently labelled markers.[…] Using a type of morphology reporter, loss -of-signal activity can be used to understand developmental effects.
# Exposure starts 2 hours post-plating by adding 10 ul of the working solution to 90 ul of media in the wells for a 1/10 dilution. Forty-eight hours after chemical treatment cells are fixed by direct addition of 100 ul of warm (37C) Dulbecco's phosphate buffered saline (DPBS) fixative solution containing 8% paraformaldehyde, 8% sucrose, and 0.1% of 3 mg/ml Hoechst 33342 into each well. Primary antibodies are prepared by dilution in Immunocytochemical Staining Buffer (ISB), 10X Dulbecco's PBS, 0.1% Saponin, 5% Bovine Serum Albumin, 0.5% NaN3 (Sodium Azide) and betaIII-tubulin (rabbit anti-betaIII-tubulin, 1:800) followed by Alexa Fluor-488 secondary (1:500) to label neuronal cell bodies and neurites. A Cellomics ArrayScan VTi HCS Reader is used for automated image acquisition and analysis of neurite outgrowth.
# [4] = CCTE_Mundy_HCI_hNP1_Casp3_7: CCTE's Caspase-Glo 3/7 Assay in human neuroprogenitor cells for Apoptosis, Mundy Lab (AID 2284240)
# Outline: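 Apoptosis is scored by activated caspase-3/7 luminescence in WA09-derived neural progenitor cells, measured 26.5 h after chemical dosing. Values represent gain of signal relative to DMSO vehicle.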
# [5] = read-out: Tumor necrosis factor (Homo sapiens) (UniProt P01375); experiment: BSK_BT_xTNFa: BioMAP Diversity Plus: BT Assay for Tumor necrosis factor alpha (TNF-alpha) Biomarker Activity (AID 2284230); settings: primary human B cells with PBMC
# Outline: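 B cells with PBMC in co-culture, dosed and sampled at 24 h; secreted TNF-alpha measured by Luminex xMAP bead assay. Activity fitted in the gain direction against DMSO as negative control and baseline.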
# [6] = read-out: Vascular cell adhesion molecule 1 (VCAM1), VCAM1 (gene 7412); experiment: BSK_MyoF_VCAM1: BioMAP Diversity Plus: MyoF Assay for Vascular cell adhesion molecule 1 (VCAM1) Biomarker Activity (AID 2284231); settings: primary human lung fibroblasts
# Outline: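 ELISA readout of VCAM-1 on human lung fibroblast cultures 24 hours after dosing, analyzed for signal gain relative to DMSO. Overt cytotoxicity was checked by sulforhodamine B total-protein staining in parallel cultures.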
# [7] = read-out: Collagen I, COL1A1 (gene 1277); experiment: BSK_MyoF_CollagenI: BioMAP Diversity Plus: MyoF Assay for Collagen I Biomarker Activity (AID 2284238); settings: primary human lung fibroblasts
# Outline: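 Collagen I levels measured by ELISA on human lung fibroblast cultures 24 h post-dosing, with curve fitting in the positive direction relative to DMSO; SRB staining of parallel wells marked cytotoxicity.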
# [8] = UKN4_HCS_LUHMES_cell_viability: Viability Assessment in the University of Konstanz (UKN) Leist Lab Neurite Outgrowth Assay in human LUHMES cells (UKN4) (AID 2284232)
# Outline: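 Day-2 differentiated LUHMES, 30000 cells/well, dosed ~30 min–2 h post-seeding; 24 h treatment incl. staining; Hoechst H-33342 + calcein-AM at 23.5 h; HCS imaging; DMSO-normalized, bidirectional fit.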
# [9] = UKN2_HCS_IMR90_cell_viability: Viability Assessment in the University of Konstanz (UKN) Leist Lab Neural Crest Cell Migration Assay in human induced IMR90 Pluripotent Stem Cells (UKN2) (AID 2284233);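 further: cells exposed to compound for 24 h after a 24 h migration phase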
# Method: UKN2_HCS_IMR90 is a cell-based, multiplexed-readout assay screening for neural crest cell migration and cell viability that uses IMR90 (neural crest cells differentiated from iPSC), a human embryo cell line, with measurements taken at […] after chemical dosing in a microplate: 96-well plate. UKN2, also known as cMINC, is an assay that uses IMR90 cells (neural crest cells differentiated from iPSC) as a model of neural crest cell migration. 24 hr after cell seeding, cell migration was initiated and proceeded for 24 hr. Then, chemical was applied, and after 24 hr of exposure migration and viability were assessed using high-content imaging of cells stained with calcein-AM and Hoechst H-33342.UKN2_HCS_IMR90_cell_viability is an assay component measured from the UKN2_HCS_IMR90 assay. It is designed to make measurements of enzyme activity, a form of viability reporter, as detected with Fluorescence intensity signals by HCS Fluorescent Imaging.The assay endpoint UKN2_HCS_IMR90_cell_viability was analyzed with bidirectional fitting relative to DMSO as the negative control and baseline of activity. Using a type of viability reporter, gain or loss-of-signal activity can be used to understand viability effects. To generalize the intended target to other relatable targets, this assay endpoint is annotated to the cell cycle intended target family, where the subfamily is viability.
# The wells are coated with PLO/laminin/fibronectin. Then, silicone stoppers are placed into the wells of a 96-well plate. Cells are seeded around the stoppers and allowed to attach for 24 hours. Day 0: The silicone stoppers are removed and the medium is replaced with pre-warmed, fresh N2-S medium containing the cytokines EGF and FGF. Cells are allowed to migrate into the cell free area. Day 1: 25 ul of the 5x concentrated toxicants are added to the wells. The cells plus toxicants are incubated for 24 h. Day 2: Cells are stained with calcein-AM and Hoechst (H-33342) for 30 min before imaging with a high content imaging microscope. Quantification of migration and viability is done by high content imaging analysis.
# [10] = TAMU_HCS_1.5hr_SingleDonor1434_Cytotoxicity: Cytotoxicity Assessment using High-content Screening (HCS) Fluorescent Imaging for the Texas A&M University (TAMU) 1.5-hr Human Induced Pluripotent Stem Cell (iPSC)-derived Cardiotoxicity Assay (AID 2284234; active means hit-call score of the fitted dose curve at least 0.9, where 1 is the maximum)
# Outline: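 Nuclear counts from Hoechst 33342 imaging define cytotoxicity here, with EC10 (10% cell-count loss relative to DMSO) as point of departure. iPSC cardiomyocytes received 0.2-100 uM test chemical in 0.5% DMSO for 1.5 h at 37 C.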
# Tumor necrosis factor (Homo sapiens), sequence (P01375 whole entry, looked up): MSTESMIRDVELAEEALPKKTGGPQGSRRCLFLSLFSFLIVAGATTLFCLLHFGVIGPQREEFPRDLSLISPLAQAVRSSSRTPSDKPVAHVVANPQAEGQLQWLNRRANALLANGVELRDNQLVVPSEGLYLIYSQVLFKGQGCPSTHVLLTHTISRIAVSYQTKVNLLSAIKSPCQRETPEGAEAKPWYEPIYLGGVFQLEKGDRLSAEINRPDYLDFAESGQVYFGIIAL
smiles,measurement,setting,value
COc1cc2c(c(OC)c1OC)-c1ccc(OC)c(=O)cc1[C@@H](NC(C)=O)CC2,outcome,[1],inactive
same,AC50,[2],0.0535 µM (active)
same,AC50,[3],0.00988 µM (active)
same,AC50,[4],0.0228 µM (active)
OC(O)(C(F)C(O)(O)C(F)(F)F)C(F)(F)F,outcome,[5],inactive
same,outcome,[6],inactive
same,outcome,[7],inactive
same,AC50,[4],13.4 µM (active)
Cn1cc[nH]c1=S,outcome,[2],inactive
same,outcome,[3],inactive
same,outcome,[4],inactive
NNC(=O)c1ccncc1,outcome,[3],inactive
same,outcome,[4],inactive
NC(=O)N1c2ccccc2C=Cc2ccccc21,outcome,[8],inactive
same,outcome,[9],inactive
same,outcome,[2],inactive
same,outcome,[3],inactive
same,outcome,[4],inactive
OC[C@H]1O[C@@](CO)(O[C@H]2O[C@H](CO)[C@@H](O)[C@H](O)[C@H]2O)[C@@H](O)[C@@H]1O,outcome,[10],inactive
NCC(F)(F)C(F)(F)C(F)(F)C(F)(F)F,outcome,[5],inactive
same,outcome,[6],inactive
same,outcome,[7],inactive
CCCC(CCC)C(=O)O,outcome,[8],inactive
same,outcome,[9],inactive
same,outcome,[1],inactive
same,outcome,[3],inactive
same,AC50,[4],1500 µM (active)
OC(Cn1cncn1)(Cn1cncn1)c1ccc(F)cc1F,outcome,[3],inactive
same,outcome,[4],inactive
O=S(=O)(O)CCC(F)(F)C(F)(F)C(F)(F)C(F)(F)C(F)(F)C(F)(F)F,outcome,[5],inactive
same,outcome,[6],inactive
same,outcome,[7],inactive
c1ccc2c(c1)-c1cccc3c1c-2cc1ccccc13,outcome,[10],inactive
same,outcome,[1],inactive
c1ccc2cc3ccccc3cc2c1,outcome,[2],inactive
same,outcome,[3],inactive
same,outcome,[4],inactive
FC(F)=C(F)C(F)(F)C(F)(F)C(F)(F)C(F)(F)C(F)(F)C(F)(F)F,outcome,[5],inactive
same,outcome,[6],inactive
same,outcome,[7],inactive
same,outcome,[4],inactive
S=P(N1CC1)(N1CC1)N1CC1,outcome,[5],inactive
same,outcome,[6],inactive
same,outcome,[7],inactive
FC(F)C(F)(F)COCC1CO1 (configuration not stated),outcome,[5],inactive
same,outcome,[6],inactive
same,outcome,[7],inactive
